Results from PubChem BioAssay (NCI).
The panel holds about 79,000 compounds, 15% with a hit somewhere; the sample as a whole holds those more often. Unmarked numbers belong to inactive results. The source made the active and inactive calls. Rule as the data show it: active = growth inhibition above about 70%; inactive = the rest.

Experiment: NCI Yeast Anticancer Drug Screen. Data for the mgt1 strain (AID 153)
Conditions: S. cerevisiae mgt1 mutant growth inhibition; at 100.0 µM; hits give high values
How it was run: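 Read-out: yeast growth inhibition vs vehicle control. Strain mgt1, drawn from a panel altered in DNA damage repair or cell cycle control.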

Compound | growth inhibition
S=C(N/N=C(/c1ccccc1)c1ccccn1)N1CCCCCC1 | -6%
Cc1ccc2[nH]c3c(C)c4cc[n+](C)cc4c(C)c3c2c1 | 94% (active)
CNC(=O)OCc1c(COC(=O)NC)c(-c2ccc(-c3ccccc3)cc2)n(C)c1C | 10%
COc1ccccc1/C=C1\Sc2scc(-c3cccc([N+](=O)[O-])c3)[n+]2C1=O | 91% (active)
O=[N+]([O-])c1ccc2c(c1)C(N1CCN(CCO)CC1)Cc1ccc(F)cc1S2 (configuration not stated) | 34%
Cc1ccc(CCC2=CCCc3c2ccc2ccccc32)cc1 | -39%
O=[N+]([O-])c1cccc2nccc(NCCCO)c12 | 26%
Cc1ccc(-n2cc(-c3ccc(Cl)cc3)c(C#N)c2N)cc1 | -3%
Cc1ccc(S/N=C\c2ccccc2O)cc1 | -1%
O=C(O)C1OC1(c1cccc(Cl)c1)c1ccccc1Cl (configuration not stated) | 95% (active)
NC(=S)N/N=C\c1nccc2ccccc12 | 99% (active)
Clc1cccc(C(Nc2nncs2)Nc2nncs2)c1Cl | 49%
O=C(OCC=C1CCCC1)c1cc([N+](=O)[O-])cc([N+](=O)[O-])c1 | 98% (active)
O=C(Nc1ccccc1)C(=O)C(C(=O)c1ccccc1)C(c1ccccc1)c1ccccc1 (configuration not stated) | 42%
N#CN1C2CCC1CC(=O)C2 | -8%
COc1ccccc1C(=O)OCC1CCCN2CCCCC12 (configuration not stated) | 98% (active)
CCNc1nnc(CSc2nc(-c3ccccc3)c(-c3ccccc3)[nH]2)s1 | 73% (active)
O=C1c2ccccc2-c2n[nH]c3cccc1c23 | 32%

Experiment: NCI Yeast Anticancer Drug Screen. Data for the rad50 strain (AID 155);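 also: 0% = growth of vehicle-only cultures of the same strain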
Conditions: S. cerevisiae rad50 strain growth inhibition; at 1.2 µM; hits give high values
How it was run: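 Cells are treated with compound, grown, and their growth is then scored against vehicle-only cultures of the same repair-deficient yeast strain.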

Compound | growth inhibition [%]
CCC/C(Cl)=N\OC(=O)Nc1cccc(C(F)(F)F)c1 | 12
[O-][n+]1c2ccc(O)cc2nc2ccc(Cl)cc21 | 6
Clc1ccccc1C1OC1c1ccccc1Cl (configuration not stated) | -66
c1ccc2c(c1)c1ncccc1c1nccnc21 | -4
CC(=O)Nc1ccc2c(c1)C(=Nc1ccc(C(=O)O)cc1)c1ccccc1-2 | -1
COc1ccc(OC)c2cc3ccccc3cc12 | -1
COc1cc(C2c3cc4c(cc3OC(NNc3ccccc3)C2C)OCO4)cc(OC)c1OC (configuration not stated) | 23
O=C1c2cc([N+](=O)[O-])ccc2-c2cccc(F)c21 | 12
CCCCCCCCCCCC(=O)N(C)C | -2
CCCCCCCCCCCC1=C(O)C(=O)C=C(O)C1=O | -15
Cc1ccc(CSC(N)=Nc2ccccc2)cc1C | 9
CCCCCCCCCCC1CCC(=O)O1 (configuration not stated) | -1
O=[N+]([O-])c1cc(CCl)ccc1CCl | 7
Nc1ccc2c(c1)C(=O)c1cccc(N)c1C2=O | 10
CCCCCCCCCCNC(=O)OCC | 1
CC1=C(C)Cc2c(O)ccc(O)c2C1 | 1
COc1ccc2c(c1)C(=O)c1ccccc1C2 | 3
CCC(=O)OCCn1c2nc(=O)[nH]c(=O)c-2nc2cc(C)c(C)cc21 | -57
O=C(OCCN1CCCCCC1)C(c1ccsc1)C1CCCCC1 (configuration not stated) | 11
Oc1c(Br)cc(Br)cc1C1CCCCC1 | -8

Compound | growth inhibition [%]
CC1(C)[C@@H]2CC[C@]1(C)[C@H](OC(=O)CSC#N)C2 | 1
S=C(N/N=C(/c1ccccc1)c1ccccn1)N1CCCCCC1 | 0
Cc1ccc2[nH]c3c(C)c4cc[n+](C)cc4c(C)c3c2c1 | 12
CNC(=O)OCc1c(COC(=O)NC)c(-c2ccc(-c3ccccc3)cc2)n(C)c1C | -46
COc1ccccc1/C=C1\Sc2scc(-c3cccc([N+](=O)[O-])c3)[n+]2C1=O | 47
O=[N+]([O-])c1ccc2c(c1)C(N1CCN(CCO)CC1)Cc1ccc(F)cc1S2 (configuration not stated) | 1
Cc1ccc(CCC2=CCCc3c2ccc2ccccc32)cc1 | -1
O=[N+]([O-])c1cccc2nccc(NCCCO)c12 | -17
Cc1ccc(-n2cc(-c3ccc(Cl)cc3)c(C#N)c2N)cc1 | -3
Cc1ccc(S/N=C\c2ccccc2O)cc1 | -2
O=C(O)C1OC1(c1cccc(Cl)c1)c1ccccc1Cl (configuration not stated) | 1
NC(=S)N/N=C\c1nccc2ccccc12 | -5
Clc1cccc(C(Nc2nncs2)Nc2nncs2)c1Cl | 4
O=C(OCC=C1CCCC1)c1cc([N+](=O)[O-])cc([N+](=O)[O-])c1 | 0
O=C(Nc1ccccc1)C(=O)C(C(=O)c1ccccc1)C(c1ccccc1)c1ccccc1 (configuration not stated) | 1
N#CN1C2CCC1CC(=O)C2 | 3
COc1ccccc1C(=O)OCC1CCCN2CCCCC12 (configuration not stated) | 8
CCNc1nnc(CSc2nc(-c3ccccc3)c(-c3ccccc3)[nH]2)s1 | -3
O=C1c2ccccc2-c2n[nH]c3cccc1c23 | -21
